In PubChem BioAssay (NCI):
About 83,000 compounds went through this panel and 20% of them were active in at least one assay; those are over-represented in the sample as a whole.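 Step 1: grow cells in 96-well plates. Step 2: add test compound at a single concentration. Step 3: incubate 48 h. Step 4: record percent growth.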 Calls of active or inactive are those of the source. How the source made its calls: active means growth percent below 10; inactive means the rest.

Key:
Test in all cases: NCI-60 one-dose screen, 48 h (100 = growth as untreated, 0 = no growth, -100 = all killed)
SR leukemia = conditions: 10 µM unless noted
RPMI-8226 leukemia = conditions: 10 µM unless noted
OVCAR-8 ovarian = conditions: 10 µM unless noted
OVCAR-5 ovarian = conditions: 10 µM unless noted
SK-OV-3 ovarian = conditions: 10 µM unless noted
IGROV1 ovarian = conditions: 10 µM unless noted
OVCAR-3 ovarian = conditions: 10 µM unless noted
HS 578T breast = conditions: 10 µM unless noted
T-47D breast = conditions: 10 µM unless noted
BT-549 breast = conditions: 10 µM unless noted
MDA-MB-435 melanoma = conditions: 10 µM unless noted
SW-620 colon = conditions: 10 µM unless noted
MCF7 breast = conditions: 10 µM unless noted
HCT-116 colon = conditions: 10 µM unless noted
HCC-2998 colon = conditions: 10 µM unless noted
KM12 colon = conditions: 10 µM unless noted
NCI/ADR-RES ovarian = conditions: 10 µM unless noted
OVCAR-4 ovarian = conditions: 10 µM

| SMILES | growth (SR leukemia) | growth (RPMI-8226 leukemia) | growth (OVCAR-8 ovarian) | growth (OVCAR-5 ovarian) | growth (SK-OV-3 ovarian) | growth (IGROV1 ovarian) | growth (OVCAR-3 ovarian) | growth (HS 578T breast) | growth (T-47D breast) | growth (BT-549 breast) | growth (MDA-MB-435 melanoma) | growth (SW-620 colon) | growth (MCF7 breast) | growth (HCT-116 colon) | growth (HCC-2998 colon) | growth (KM12 colon) | growth (NCI/ADR-RES ovarian) | growth (OVCAR-4 ovarian) |
| --- | --- | --- | --- | --- | --- | --- | --- | --- | --- | --- | --- | --- | --- | --- | --- | --- | --- | --- |
| C[n+]1cccc(NC(=O)c2ccc3ccc4ccc(C(=O)Nc5ccc[n+](C)c5)nc4c3n2)c1 | 75% (inactive) | 61.5% (inactive) | 62.5% (inactive) | 79.5% (inactive) | 8.34% (active) | 32.3% (inactive) | 62.4% (inactive) | 74.7% (inactive) | 12% (inactive) | 90.4% (inactive) | 67.8% (inactive) | 56% (inactive) | 54% (inactive) | 43.1% (inactive) | 42% (inactive) | 42.2% (inactive) |  |  |
| CCOc1cc(NC(=O)c2ccccc2)c(OCC)cc1N | 110% (inactive) | 113% (inactive) | 113% (inactive) | 113% (inactive) | 114% (inactive) | 84.8% (inactive) | 108% (inactive) |  | 101% (inactive) | 130% (inactive) | 107% (inactive) | 109% (inactive) | 108% (inactive) | 118% (inactive) | 112% (inactive) | 105% (inactive) | 111% (inactive) |  |
| COc1ccc(/C=C(/C(=O)c2ccc(Cl)cc2)C(=O)C(F)(F)F)cc1 | 76.2% (inactive) | 90.2% (inactive) |  | 103% (inactive) | 100% (inactive) | 96% (inactive) | 98.7% (inactive) | 96.2% (inactive) | 90.3% (inactive) | 111% (inactive) |  | 101% (inactive) | 77.2% (inactive) | 101% (inactive) | 93.4% (inactive) | 91.6% (inactive) | 95.8% (inactive) | 96.3% (inactive) |
| O=C1Nc2ccccc2/C1=C/C(=O)c1ccc(N2CCOCC2)cc1 | 26.7% (inactive) | 79.6% (inactive) | 82.9% (inactive) | 96.9% (inactive) | 106% (inactive) | 70.3% (inactive) |  |  | 81.1% (inactive) | 97% (inactive) | 96% (inactive) | 51.6% (inactive) | 79.5% (inactive) | 92.2% (inactive) | 101% (inactive) | 105% (inactive) | 100% (inactive) |  |
| CCN(CC)c1ccc2cc(C(Nc3ccc(Br)c(C(F)(F)F)c3)c3nnnn3C(C)(C)C)c(=O)oc2c1 (stereo unspecified) | 98.8% (inactive) | 87.1% (inactive) | 91.5% (inactive) | 92% (inactive) | 84.7% (inactive) | 106% (inactive) |  | 79.6% (inactive) | 64.2% (inactive) | 97.3% (inactive) | 99.4% (inactive) | 98.7% (inactive) | 73.8% (inactive) | 93.5% (inactive) | 106% (inactive) | 102% (inactive) | 93.8% (inactive) |  |
| COC(=O)c1cc(O)c2c(c1C(=O)OC)C[C@H]1[C@@H]3CC=C4C[C@@H](O)CC[C@]4(C)[C@H]3CC[C@]21C | 31.5% (inactive) | 16.6% (inactive) | 63.9% (inactive) | 61.4% (inactive) | 83.7% (inactive) | 72.8% (inactive) |  | 31.5% (inactive) | 36% (inactive) | 32.3% (inactive) | 37.6% (inactive) | 44.9% (inactive) | 37.2% (inactive) | 22% (inactive) | 41.6% (inactive) | 36.3% (inactive) | 44.2% (inactive) |  |
| O=c1cc(-c2ccccc2)oc2cc(OCc3cn(Cc4ccc(F)cc4)nn3)cc(O)c12 | 96.8% [100 µM] (inactive) | 93.7% [100 µM] (inactive) | 20.4% [100 µM] (inactive) | 83.7% [100 µM] (inactive) | 20.6% [100 µM] (inactive) | 31.2% [100 µM] (inactive) | 61.7% [100 µM] (inactive) | 9.08% [100 µM] (active) | 44.2% [100 µM] (inactive) | 16.3% [100 µM] (inactive) | 98.2% [100 µM] (inactive) |  | 65.7% [100 µM] (inactive) | 48.5% [100 µM] (inactive) | 100% [100 µM] (inactive) | 99.4% [100 µM] (inactive) | 43.2% [100 µM] (inactive) |  |
| C=C(C)[C@@H]1CC[C@]2(C(=O)NCCNCCNCCN)CC[C@]3(C)[C@H](CC[C@@H]4[C@@]5(C)CC[C@H](O)C(C)(C)[C@@H]5CC[C@]43C)[C@@H]12 | -4.72% [100 µM] (active) | -8.15% [100 µM] (active) | -12.9% [100 µM] (active) | -83.4% [100 µM] (active) | -14.2% [100 µM] (active) | -81.4% [100 µM] (active) | -66% [100 µM] (active) |  | -32.6% [100 µM] (active) | -51.9% [100 µM] (active) | -89.2% [100 µM] (active) | -86.7% [100 µM] (active) | -60.5% [100 µM] (active) | -26.5% [100 µM] (active) | -90.4% [100 µM] (active) | -52.2% [100 µM] (active) | -13.1% [100 µM] (active) |  |
| C=C(CN=[N+]=[N-])[C@@H]1CC[C@]2(C)[C@H](CC[C@@H]3[C@H]4[C@H]5OC(=O)[C@@]4(CCC5(C)C)CC[C@]32C)[C@@]1(C)CCC#N | 64% [100 µM] (inactive) | 57% [100 µM] (inactive) | 92.2% [100 µM] (inactive) | 98.3% [100 µM] (inactive) | 75.4% [100 µM] (inactive) | 106% [100 µM] (inactive) | 82.5% [100 µM] (inactive) |  | 55.6% [100 µM] (inactive) | 78.7% [100 µM] (inactive) | 76.3% [100 µM] (inactive) | 87.3% [100 µM] (inactive) | 64.5% [100 µM] (inactive) | 47.3% [100 µM] (inactive) | 89.3% [100 µM] (inactive) | 81.7% [100 µM] (inactive) | 90.8% [100 µM] (inactive) |  |
| O=C(NCCO)c1cccnc1 | 103% (inactive) | 95.4% (inactive) |  | 103% (inactive) | 97.4% (inactive) | 100% (inactive) | 111% (inactive) | 92.1% (inactive) |  | 108% (inactive) | 106% (inactive) | 96.1% (inactive) | 98.5% (inactive) | 99% (inactive) | 103% (inactive) |  | 96.5% (inactive) | 110% (inactive) |
| O=C(N/N=C\c1cc(Cl)ccc1O)N/N=C/c1cc(Cl)ccc1O | 35.4% (inactive) | 29.4% (inactive) |  | 75.6% (inactive) | 73.7% (inactive) | 49.1% (inactive) | 10.2% (inactive) | 34.6% (inactive) | 49.6% (inactive) |  | 47.7% (inactive) | 42.3% (inactive) | 46.2% (inactive) | 16% (inactive) | 46.1% (inactive) | 44.4% (inactive) | 16% (inactive) |  |
| Fc1ccc(NC(=S)c2ccccc2)cc1 | 102% (inactive) | 89% (inactive) |  | 94.5% (inactive) | 117% (inactive) | 106% (inactive) |  | 101% (inactive) | 96.4% (inactive) | 90.3% (inactive) | 98% (inactive) | 102% (inactive) | 93.9% (inactive) | 103% (inactive) | 116% (inactive) | 100% (inactive) | 108% (inactive) | 100% (inactive) |
| Clc1ccccc1/C=N\Nc1ccccn1 | 90.5% (inactive) | 93.1% (inactive) |  | 104% (inactive) | 84.1% (inactive) | 64% (inactive) | 94.1% (inactive) | 99.4% (inactive) | 62.1% (inactive) | 114% (inactive) |  | 102% (inactive) | 28.4% (inactive) | 107% (inactive) | 111% (inactive) | 87.2% (inactive) | 91.1% (inactive) | 68% (inactive) |
| Cc1ccc(-c2cc(O)c(-c3ccc(C)cc3C)cc2O)c(C)c1 | 7.1% (active) | 37.2% (inactive) |  | 96.9% (inactive) | 82.7% (inactive) | 86.9% (inactive) | 67.8% (inactive) | 87.9% (inactive) | 67.1% (inactive) |  | 66.5% (inactive) | 56.5% (inactive) | 49.2% (inactive) | 23.9% (inactive) | 77.7% (inactive) | 55.3% (inactive) | 52.2% (inactive) | 41.2% (inactive) |
| CCOC(=O)C(C(C)=O)c1nc2sc3cc(Cl)c(Cl)cc3n2c(=O)c1C#N (stereo unspecified) | 105% (inactive) | 98.6% (inactive) |  | 122% (inactive) | 83.2% (inactive) |  | 112% (inactive) | 114% (inactive) | 78% (inactive) |  | 106% (inactive) | 116% (inactive) | 65.4% (inactive) | 101% (inactive) | 106% (inactive) | 98.6% (inactive) | 106% (inactive) | 94.5% (inactive) |
| O=C(NCCCNC(=O)OCc1ccc2c(Br)cc(Br)c(O)c2n1)OCc1ccc2c(Br)cc(Br)c(O)c2n1 | 5.95% (active) | -27.3% (active) |  | -63% (active) | 20.2% (inactive) | -87.7% (active) |  | -19.1% (active) | -58.2% (active) |  | -71.2% (active) | -44.7% (active) | -28.1% (active) | -66% (active) | -42.5% (active) | 7.57% (active) | -29% (active) | -77.6% (active) |
